In the library only some 27% were active in any assay of this set; here they are far more common.
CYP2C19 inh – blockers of cytochrome P450 2C19 activity – biochemical, luminescence, ADME assay, primary screen | P33261 | CYP2C19 Supersomes, luciferin-H EGE luminescence, 30 min | inhibition, % at 5 µM | actives 21% (n = 96,000) | AID 778, 2007;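 active = CYP2C19 inhibition above a set limit at 5 µM in the primary screen, cut at about 50% in these data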;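 also: plate controls were negative control wells for no effect and 2.5 mM tranylcypromine positive control for full effect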
CYP2C19 act – human CYP2C19 activators, primary screen, biochemical, luminescence; AID 1025, 2008; activation factor at 5 µM; recombinant CYP2C19, luciferin-H EGE luminescence; active compounds read high; 0 = fully inhibited enzyme, 1 = untreated enzyme; Cytochrome P450 2C19 (Homo sapiens), P33261; 96,000 tested, under 10 active;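 active = activation factor of at least 2 at 5 µM in the primary screen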;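 also: 0 = wells with 2.5 mM tranylcypromine and 1 = vehicle-only wells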
Cav3 T inh – Cav3.2 calcium influx blockers – cell-based, Fluo-4 calcium fluorescence, FDSS, MLSMR library, primary screen; Cav3.2-expressing cells; active compounds read low; Voltage-dependent T-type calcium channel subunit alpha-1H (Homo sapiens), O95180; B-score at 10 µM; AID 449739, 2010; actives 4% (n = 100,000);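 active = single-dose well whose peak fluorescence ratio is a statistical outlier from its plate by either plate-standardised score or position-corrected B-score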
CYP2C9 inhib – blockers of cytochrome P450 2C9 activity – biochemical, luminescence, ADME assay, primary screen | P11712 | CYP2C9 Supersomes, luciferin-H conversion | inhibition, % at 5 µM | actives 20% (n = 96,000) | AID 777, 2007;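 active = blocking of liver enzyme CYP2C9 beyond about 50% at 5 µM, limit read from the data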
Target sequence (P11712 whole entry, looked up): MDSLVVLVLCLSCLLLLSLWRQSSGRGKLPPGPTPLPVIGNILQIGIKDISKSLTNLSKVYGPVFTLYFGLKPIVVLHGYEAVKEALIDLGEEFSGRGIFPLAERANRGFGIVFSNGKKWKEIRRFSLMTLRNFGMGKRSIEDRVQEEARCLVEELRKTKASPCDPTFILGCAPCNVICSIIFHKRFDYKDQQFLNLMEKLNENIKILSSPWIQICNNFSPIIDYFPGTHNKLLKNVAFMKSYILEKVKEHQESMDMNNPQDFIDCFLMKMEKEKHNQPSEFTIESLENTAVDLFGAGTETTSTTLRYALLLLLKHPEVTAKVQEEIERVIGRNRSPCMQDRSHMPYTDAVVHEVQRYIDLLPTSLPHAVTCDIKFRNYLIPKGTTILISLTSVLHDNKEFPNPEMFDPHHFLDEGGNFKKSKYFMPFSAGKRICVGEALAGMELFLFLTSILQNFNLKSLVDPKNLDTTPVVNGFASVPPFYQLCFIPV
CYP2C9 act – human CYP2C9 activators, primary screen, biochemical, luminescence | recombinant CYP2C9, luciferin-H conversion; active compounds read high; factor 1 = untreated enzyme, 0 = blocked | activation factor at 5 µM | actives 1.4% (n = 96,000) | Cytochrome P450 2C9 (Homo sapiens), P11712;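 active = activation factor of 2 or more for CYP2C9 at a 5 µM dose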;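 also: 0 = sulfaphenazole-blocked wells and 1 = vehicle-only wells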
* marks the source's active call; other numbers are inactive results; nt = no result shown.

SMILES | CYP2C19 inh | CYP2C19 act | Cav3 T inh | CYP2C9 inhib | CYP2C9 act
Cc1ccc(-c2nnn(CC(=O)N(Cc3ccco3)C(C(=O)NC(C)(C)C)c3cccs3)n2)o1 (stereo not given) | nt | nt | -6.3* | nt | nt
COc1cc(NC(=O)C(C)C)ccc1NC(=O)c1ccco1 | 14 | 0.9 | -1.3 | 64* | 0.4
N#CC1=C(N)Oc2cc(O)ccc2C1c1ccccc1 (stereo not given) | 65* | 0.3 | -2.7 | 77* | 0.2
COc1ccc(/C=C/C(=O)c2ccc(Cl)s2)cc1O | 54* | 0.5 | 0.15 | 59* | 0.4
COC(=O)c1oc2ccc(Br)cc2c1NC(=O)CCN1CCOCC1 | 45 | 0.6 | 0.36 | 55* | 0.4
O=C(Cc1c(F)cccc1Cl)c1ccc(O)cc1O | 28 | 0.7 | -0.5 | 16 | 0.8
COc1ccc(OC)c(C(c2nnnn2C2CCCC2)N2CCN(c3ccccc3F)CC2)c1 (stereo not given) | 95* | 0.1 | -6.1* | 94* | 0.1
Cc1ccc(S(=O)(=O)N(CC(=O)NCCSc2ccccn2)c2cc(C)cc(C)c2)cc1 | 42 | 0.6 | -6.4* | 79* | 0.2
O=C(CS(=O)(=O)c1cn(Cc2ccc(Cl)cc2)c2ccccc12)N1CCCC1 | 76* | 0.2 | 1.7 | 70* | 0.3
Cc1ccc2cc(C(c3nnnn3CC3CCCO3)N3CCc4ccccc4C3)c(=O)[nH]c2c1 (stereo not given) | 42 | 0.6 | 0.047 | 71* | 0.3
COc1ccc(NC(C)=O)cc1NC(=O)CSc1nc2ncccc2[nH]1 | 29 | 0.7 | 0.93 | 56* | 0.4
Cc1cc(C)c2cc(CN(CCO)C(c3nnnn3Cc3ccc(F)cc3)C(C)C)c(=O)[nH]c2c1 (stereo not given) | 76* | 0.2 | -0.67 | 93* | 0.1
N[C@@H](CO)c1nnc([C@H](CCC(=O)O)NC(=O)C2CCNCC2)o1 | nt | nt | 1.4 | nt | nt
O=C(CCNS(=O)(=O)c1cccc2nsnc12)N1CCN(c2ccccn2)CC1 | 66* | 0.3 | nt | 23 | 0.8
Cc1cccc(NC(=O)c2nc[nH]c2C(=O)N[C@@H](CCCCNC(=O)OC(C)(C)C)C(=O)OC(C)(C)C)c1 | nt | nt | -2.1 | nt | nt
CC(CC(=O)O)CC(=O)Nc1ccccc1C(=O)O (stereo not given) | -18 | 1.2 | -0.32 | -18 | 1.2
Cc1ccc(S(=O)(=O)N2CCC(C(=O)N3Cc4ccccc4C3)CC2)cc1 | 10 | 0.9 | 0.57 | 1 | 1
CCOc1nc(S(=O)(=O)c2ccc(C)cc2)c(Cl)s1 | 83* | 0.2 | -0.55 | -35 | 1.4
COc1ccc(C2C(C(C)=O)=C(C)N=c3s/c(=C/c4ccc5c(c4)OCO5)c(=O)n32)cc1 (stereo not given) | 8 | 0.9 | nt | 16 | 0.8
CCOC(=O)N1CCC(N2C(=O)c3ccccc3C2=O)CC1 | 16 | 0.8 | -0.49 | 44 | 0.6
COc1ccc(CCC(C)Nc2ccc(F)cc2)cc1 (stereo not given) | nt | nt | -1.6 | nt | nt
O=C(NCCN1C(=O)C2C3C=CC(C3)C2C1=O)Nc1ccccc1 (stereo not given) | 70* | 0.3 | 0.55 | 19 | 0.8
Nc1nnnn1/N=C/c1cccc(OCc2ccccc2Cl)c1 | nt | nt | -0.45 | nt | nt
CCCCS(=O)(=O)NC1=NCN(Cc2ccco2)CN1 | 3 | 1 | -0.13 | 10 | 0.9
Cc1ccc(Cl)cc1N1CCN(C(=O)C2CCN(c3nnc(-n4cccc4)s3)CC2)CC1 | 38 | 0.6 | -8.2* | 85* | 0.1
SMILES | CYP2C19 inh | CYP2C19 act | Cav3 T inh | CYP2C9 inhib | CYP2C9 act
CCN1CCN(Cc2ccc(NC(=O)Nc3ccccc3OC)cc2)CC1 | -6 | 1.1 | -0.6 | 6 | 0.9
Cc1nc2cc(Cl)ccc2n1-c1ccccc1 | 80* | 0.2 | -3.1 | 16 | 0.8
COC(=O)Cc1c(O)ccn(Cc2ccc(F)cc2)c1=O | -3 | 1 | 0.04 | -13 | 1.1
Cc1nn(Cc2cccc(C(=O)Nc3ccn(Cc4c(F)c(F)cc(F)c4F)n3)c2)c(C)c1[N+](=O)[O-] | 86* | 0.1 | -3 | 93* | 0.1
O=C(CSc1nc2ccccc2c(=O)[nH]1)NCc1ccc(Cl)cc1 | 18 | 0.8 | nt | 51* | 0.5
CC(C)COc1ccc(/C(O)=C2/C(=O)C(=O)N(CCN(C)C)C2c2ccncc2)cc1 (stereo not given) | -10 | 1.1 | -0.0066 | 2 | 1
Cc1nnsc1Sc1cccc(C(F)(F)F)c1 | -7 | 1.1 | 0.27 | -8 | 1.1
O=C(Nc1ccc2c(c1)OCO2)C(c1ccccc1)N1CCCCC1 (stereo not given) | 58* | 0.4 | -2.8 | 60* | 0.4
COc1ccc(OC)c(S(=O)(=O)N2CCC(C(=O)NCCc3ccccc3)CC2)c1 | 41 | 0.6 | -0.0043 | -216 | 3.2*
COc1ccc(/C=N/n2cnnc2SCc2ccc(OC)cc2)cc1 | 20 | 0.8 | -0.49 | 1 | 1
Cc1cc(C)nc(-n2nc(C)cc2NC(=O)c2cccc(S(=O)(=O)N3CCCCC3)c2)n1 | 8 | 0.9 | 1.7 | 28 | 0.7
COc1ccc(C(=O)/C=C\N2CCOCC2)cc1 | 14 | 0.9 | 0.25 | 10 | 0.9
C#CCSc1nnc(-c2ccc(OC)cc2)o1 | 16 | 0.8 | 0.14 | -2 | 1
Cc1nn(-c2ccccc2)c2c1C1(C(=O)N3c4c(cccc41)C(C)CC3(C)C)C(C#N)=C(N)O2 (stereo not given) | 76* | 0.2 | -2.3 | 97* | 0
O=C(COC(=O)c1ccccn1)NCc1ccccc1 | 69* | 0.3 | 0.2 | 5 | 1
CCOC(=O)c1cnc(SCc2nc(N)nc(Nc3ccc(C)cc3)n2)nc1N | 54* | 0.5 | -4.2 | 54* | 0.5
CC(Nc1ccccc1)c1cc(Cl)ccc1O (stereo not given) | nt | nt | -7.1* | nt | nt
COc1ccc(C2=CC(c3cc(OC)c(OC)c(OC)c3)NC(=S)N2)cc1 (stereo not given) | 74* | 0.3 | -2.4 | 94* | 0.1
COCCNC(=O)C1CC(=O)N(CCc2ccccc2)C1 (stereo not given) | 22 | 0.8 | 0.056 | -13 | 1.1
O=C(Nc1ccccc1Cl)c1cccc(COc2cc(Cl)ccc2Cl)c1 | -2 | 1 | nt | -4 | 1
CCOC(=O)N1CCC(N2C(=O)c3ccccc3C2Nc2ccc3c(c2)OCCO3)CC1 (stereo not given) | 33 | 0.7 | -0.026 | 47 | 0.5
N#C/C(=C/c1ccc(N2CCCCCC2)o1)c1ccc(F)cc1 | nt | nt | -6.1* | nt | nt
CCN(CC)C(=O)Oc1ccccc1NC(C)=O | -1 | 1 | 0.33 | -6 | 1.1
O=C(c1ccccc1)N1CC(COc2ccccc2)OC(c2ccco2)O1 (stereo not given) | 88* | 0.1 | -4* | 40 | 0.6

Screens from PubChem BioAssay.
